Records with an inconclusive call do not appear. A call without a number means that no potency is given here. Calls of active or inactive are those of the source. The call rests on the fitted dose curve; in most records, active means well fitted activation curve with a large enough effect; inconclusive means small, poorly fitted or top-dose-only effect; inactive means flat fitted curve, though single readings scatter.
assay: qHTS for Inhibitors of Cell Surface uPA Generation: FP59 Counterscreen for Cherry-picked Compounds; settings: FP59 anthrax toxin cytotoxicity counterscreen, cells; series mostly up to 115 µM
Potency means the concentration at half of the fitted maximal effect.

Row | SMILES | Potency
1 | CCCOc1ccc(S(=O)(=O)NNC(=O)c2cc3ccccc3o2)cc1 | inactive
2 | CC(C)(C)n1ncc2c(=O)n(Cc3ccc(Cl)cc3)cnc21 | inactive
3 | C=CCc1cc(S(=O)(=O)c2ccc(O)c(CC=C)c2)ccc1O | inactive
4 | CC(C)(C)OC(=O)C[C@@H]1C/C=C\C[C@@H](CC(=O)N(CCO)Cc2ccccc2)C(=O)N[C@H](Cc2c[nH]c3ccccc23)COC1=O | inactive
5 | CCNC(=S)NNC(=O)C(c1ccccc1)c1ccccc1 | inactive
6 | Fc1ccc(NC(=S)N2CCCC(c3ccccc3)=N2)cc1 | inactive
7 | Cn1c(=O)c2c(ncn2CCO)n(C)c1=O | inactive
8 | CCCCCCCCCOC(=O)C1N2C(=O)[C@@H](NC(=O)COc3ccccc3)[C@H]2SC1(C)C (some centres undefined) | inactive
9 | CCOC(=O)C1=C(CN2CCN(C(=O)c3ccco3)CC2)NC(=O)NC1c1ccccc1 (centres undefined) | inactive
10 | Cc1ccc(-n2cccc2C(=O)NS(=O)(=O)c2ccc(C)cc2)cc1 | inactive
11 | CCN(CC)S(=O)(=O)c1cc(NC(=O)COC(=O)C2CCC2)ccc1C | inactive
12 | O=C(NNC(=O)c1cccc(-n2cccc2)c1)c1ccc(F)cc1 | inactive
13 | CN(CC(=O)N(C)CC(=O)Nc1c(Cl)cccc1Cl)Cc1ccccc1F | inactive
14 | CC1CCCCN1C(=O)CSc1nc2ncccc2[nH]1 (centres undefined) | inactive
15 | Cc1cc(NC(=O)COc2cccc([N+](=O)[O-])c2)no1 | inactive
16 | COC(=O)[C@H](CC(C)C)N(Cc1ccccc1)S(=O)(=O)N(Cc1ccc(OC)cc1)[C@@H](CC(C)C)C(=O)OC | inactive
17 | CC(/C=C/C1(O)C(C)CC(O)CC1(C)C)OC1OC(CO)C(O)C(O)C1O (centres undefined) | inactive
18 | CCOc1ccc(N(CC(=O)Nc2ccc(CC)cc2)S(=O)(=O)c2c(C)[nH]c(=O)[nH]c2=O)cc1 | inactive
19 | COc1ccc(N(C(C)C(=O)NN=C2CCCC2)S(C)(=O)=O)cc1 (centres undefined) | inactive
20 | CC1(C)C([N+](=O)[O-])C(c2ccc(F)cc2)NC(c2ccc(F)cc2)C1[N+](=O)[O-] (centres undefined) | inactive

Row | SMILES | Potency
21 | COC(=O)Cc1c(C)c2ccc(OCC(=O)N3CCCC(C)C3)c(C)c2oc1=O (centres undefined) | inactive
22 | Cc1ccc(S(=O)(=O)N2CCOCC2)cc1C(=O)OC1CCOC1=O (centres undefined) | inactive
23 | Cc1ccccc1OCCC(=O)NNC(=O)c1ccccc1F | inactive
24 | COc1ccc(CNCCC2(C(C)C)CCOC(C)(C)C2)cc1 (centres undefined) | inactive
25 | O=C(c1ccc(NC(=S)NCc2ccc(Cl)cc2)cc1)N1CCCCC1 | inactive
26 | CCOC(=O)c1c(C)oc2ccc(OC(=O)COc3c(F)c(F)c(F)c(F)c3F)cc12 | inactive
27 | CN(CCCNC(=O)Cn1cccc1C(=O)c1ccccc1)C1CCCCC1 | inactive
28 | Cc1ccc(S(=O)(=O)N2CCOCC2)cc1NC(=O)CSc1nc(N)cc(N)n1 | inactive
29 | O=C(NCCN1CCOCC1)c1ccc2c(c1)N(Cc1ccc(Cl)cc1)CCS2 | inactive
30 | CCOCc1nnc(NC(=O)C2CCN(C(=O)C3CC(=O)N(c4ccc(C)cc4)C3)CC2)s1 (centres undefined) | inactive
31 | CCN(CC)CC(=O)Nc1sc2c(c1C(=O)c1ccccc1OC)CCC2 | 16.5 µM (active)
32 | Cc1ccc2nc(-c3ccncc3)cc(C(=O)NCCc3ccc(F)cc3)c2c1 | inactive
33 | CCn1nc(NS(=O)(=O)c2ccccc2)c2cc3cc(C)ccc3nc21 | inactive
34 | CSc1nc(N)nc2c1ncn2CC(=O)NCC1CCCO1 (centres undefined) | inactive
35 | Cc1cccc(/C=N/Nc2cc(N3CCOCC3)nc(N3CCOCC3)n2)c1 | inactive
36 | O=C(Nc1ccc(S(=O)(=O)N2CCOCC2)cc1)c1cc(-c2ccccc2O)n[nH]1 | inactive
37 | O=C(C1=C[C@H](c2ccccc2)C[C@H](OCCCCO)O1)N1CCN(Cc2ccc3c(c2)OCO3)CC1 | inactive
38 | CCOC(=O)c1c(NC(=O)COc2ccccc2C#N)sc2c1CC(C)(C)NC2(C)C | inactive
39 | O=C(NCCOc1ccc(F)cc1)C1CCN(S(=O)(=O)c2ccccc2)CC1 | inactive

Reference: PubChem BioAssay AID720517 (National Center for Advancing Translational Sciences (NCATS), 2013)
